# A selection: hits, their analogues and other compounds. The true share with any hit is near 19%.
# DT40 TDP1 CPT: qHTS for Inhibitors of human tyrosyl-DNA phosphodiesterase 1 (TDP1): qHTS in cells in presence of CPT. actives 12% (n = 420,000). Potency, µM (titrated, usually from 46.2 µM), for the others: top-dose activity change, negative = growth inhibition, hits mostly inhibitors. chicken DT40 Tdp1-/-;hTDP1 cells + 20 nM CPT, ATP luminescence, 48 h. AID 686979, 2013; further: potency means the concentration at half of the fitted maximal effect; nearly all actives have a fitted effect of over 55% in size
#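 Chicken DT40 Tdp1-/- cells stably complemented with human TDP1 were seeded at 400 cells/well in medium containing 20 nM camptothecin, exposed to pin-transferred compounds, and grown at 37 °C for at least 48 hr. Viability was read as ATP luminescence.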
# HT1080NT lethal: qHTS for induction of synthetic lethality in tumor cells producing 2HG: qHTS for the HT-1080-NT fibrosarcoma cell line; actives 1.6% (n = 360,000); HT-1080-NT fibrosarcoma viability, CellTiter-Glo ATP luminescence, 48 h; Potency, µM (top dose mostly 46.1 µM), for inactives: top-dose activity, negative = less viability, actives largely listed as cytotoxic;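 further: NT is the 2HG producing partner of a matched IDH1 knockdown line; potency means the concentration at half of the fitted maximal effect; 0% = DMSO-treated cells and -100% = media-only wells without cells; nearly all actives have a fitted effect of over 55% in size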
#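 A 48-hour cytotoxicity screen used HT-1080-NT cells plated 2 hours before compound delivery. ATP-based CellTiter-Glo luminescence measured viability, normalized to DMSO and no-cell controls.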
# DT40 TDP1 no CPT: qHTS for Inhibitors of human tyrosyl-DNA phosphodiesterase 1 (TDP1): qHTS in cells in absence of CPT. DT40 Tdp1-/- hTDP1 cells, no CPT, ATP luminescence, 48 h. Potency, µM (series often up to 46.2 µM), without a hit: top-dose activity change, negative = growth inhibition, actives largely listed as inhibitors. actives 15% (n = 420,000); further: potency means the concentration at half of the fitted maximal effect; nearly all actives have a fitted effect of over 55% in size
#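 Cells were dispensed at 400 per well, compounds added by pin tool, plates incubated ≥48 hr at 37 °C, then CellTiter-Glo added for 30 min at room temperature before luminescence reading. Line: DT40 Tdp1-/- complemented with hTDP1; camptothecin omitted.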
# HT1080 IDH1KD tx: qHTS for induction of synthetic lethality in tumor cells producing 2HG: qHTS for the HT-1080-IDH1KD cell line; HT-1080 IDH1 knockdown viability, ATP luminescence, 48 h; Potency, µM (titrated, usually from 46.1 µM), for the others: at the top dose activity, negative = toxicity, hits mostly cytotoxic; actives 2% (n = 360,000); AID 686971, 2013;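 further: potency means the concentration at half of the fitted maximal effect; 0% = DMSO wells and -100% = cell-free medium wells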
#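 In this qHTS, HT-1080 cells depleted of IDH1 are exposed for 48 h at 37 °C to compound titrations. Toxicity is scored from CellTiter-Glo luminescence, with DMSO as full viability and medium alone as none.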
# IL-1B inflam inh: qHTS for Inhibitors of Inflammasome Signaling: IL-1-beta AlphaLISA Primary Screen. THP-1 LPS/ATP IL-1B secretion, AlphaLISA, 16 h; stronger effect = lower value. activity change, % at 57.5 µM. actives 4.7% (n = 360,000). AID 743279, 2014; in the data active means activity change below about -50%; inconclusive means mostly about -30% to -49%
#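 Secreted IL-1B measured by AlphaLISA bead assay after 16 h compound exposure of THP-1 cells; compounds (final up to 57.5 uM) added 1 h before LPS (250 ng/mL) and ATP (1.25 mM) stimulation; lower signal means less secretion.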
# * = called active by the depositor; ? = inconclusive; · = no result shown; [ ] = another dose, or the depositor's remark. Unless noted, the call rests on the fitted dose curve; in most records, active means well fitted curve in the direction sought with a large enough effect; inconclusive means small, poorly fitted or top-dose-only effect, or another doubt; inactive means no such curve, though single readings can be large; an effect the other way counts as inactive or inconclusive. Unless noted, on the % scale 0 is the no-effect control and ±100 the full control effect.
SMILES,DT40 TDP1 CPT,HT1080NT lethal,DT40 TDP1 no CPT,HT1080 IDH1KD tx,IL-1B inflam inh
Cc1ccc(NS(=O)(=O)c2ccc(-c3coc(C)n3)cc2)c(Cl)c1,?,-12%,?,-13%,15
O=C(NC1CCCCC1)C(c1ccccc1)N(Cc1ccco1)C(=O)Cn1cnc2ccccc21 (stereo not given),23µM*,-14%,23µM*,-10%,-11
CC(C)Cc1nnc(NC(=O)CN2C(=O)NC3(CCCC3)C2=O)s1,-12%,-6%,-15%,3%,4
CCNC(=O)c1ccc2c(c1)sc1nc(-c3cccc(OC)c3)cn12,6.5µM*,·,7.3µM*,·,·
CCOC(=O)C1CCCN(Cc2ccccc2OCC)C1 (stereo not given),-2%,16%[9.24 µM],-26%,-22%,0
O=C(Nc1cccc(F)c1)N(Cc1ccc(Cl)cc1)CC(O)C(F)(F)F (stereo not given),?,21µM*,26µM*,?,-18
Cn1c(C(=O)NCCc2ccccc2)cc2sc(Cl)cc21,-18%,·,-18%,·,·
N#C/C(=C\c1ccc([N+](=O)[O-])o1)C(=O)Nc1ccc(F)cc1,1.3µM*,?,2.3µM*,?,-90*
CC1CCCN(S(=O)(=O)c2ccc(S(=O)(=O)N3CCC4(CC3)OCCO4)cc2)C1 (stereo not given),-4%,-1%,-24%,-1%,2
Cc1nn(-c2ccc(N3CCCCC3)nn2)c(C)c1CCC(=O)Nc1ccc(F)cc1,-12%,0%,-16%,-1%,-12
Cc1nc2ccccn2c1C(=O)N/N=C/c1cc(C)n(-c2ccc(Cl)cc2)c1C,16µM*,-11%,15µM*,-20%,6
Cc1noc(C)c1COc1ccccc1C(=O)N1CCN(S(=O)(=O)c2cccc(Cl)c2)CC1,-14%,-10%,-17%,-1%,-3
Cn1c(=O)cc(SCC(=O)N2CCCC2)c2ccccc21,7%,21%,0%,28%,4
COc1ccc2c(CNCc3ccc(Cl)cc3)c(C(=O)O)n(Cc3ccccc3C)c2c1,2.3µM*,·,1.2µM*,·,·
Cc1onc(-c2ccccc2Cl)c1C(=O)NCc1nnnn1-c1ccc(F)cc1,-10%,-3%,-9%,-3%,2
COc1ccc(-c2onc(C)c2C)cc1S(=O)(=O)NCc1ccc(C)o1,2.9µM*,·,3.3µM*,·,·
O=C(Nc1nc2cc3c(cc2s1)OCCO3)c1ccco1,12µM*,?,16µM*,?,?
CC1(C)CC(=O)C=C(c2ccc(-c3ccc4[nH]ccc4c3)cc2)C1=O,?,?,26µM*,?,-15
COc1ccc(C(CNC(=O)c2cccc(S(=O)(=O)Nc3ccc(F)cc3)c2)N(C)C)cc1 (stereo not given),?,-9%,?,-10%,-11
COc1ccc(-c2noc(CN3CCCC(OCc4ccccn4)C3)n2)cc1 (stereo not given),16µM*,2%,?,-2%,0
c1ccc(Nc2nc(-c3cccs3)cs2)nc1,?,-26%,?,-22%,-13
COc1ccc(NC(=O)Cn2c(=O)c3cccn3c3ccccc32)cc1,?,·,-27%,·,·
CC(C)(C)c1ccc(-c2cc(-c3ccccc3O)[nH]n2)cc1,?,?,?,15µM*,-99*
CCC1CCCCN1C(=O)CSc1nnc(-c2cccc(Cl)c2)o1 (stereo not given),26µM*,1%,23µM*,-4%,-21
O=C(NCc1ccco1)/C(=C/C=C\c1ccccc1)NC(=O)c1ccc(Br)o1,16µM*,0%,?,?,-8
SMILES,DT40 TDP1 CPT,HT1080NT lethal,DT40 TDP1 no CPT,HT1080 IDH1KD tx,IL-1B inflam inh
CCOc1ccc(Cl)cc1-c1cc(C(=O)NCc2cccc(C(F)(F)F)c2)[nH]n1,10µM*,?,13µM*,?,-22
CSc1oc(-c2ccc(F)cc2)nc1S(=O)(=O)c1ccc(F)cc1,15µM*,25%,23µM*,-1%,6
Cc1ccc(-c2nc(CSc3nc4ccccc4c(=O)n3C)cs2)cc1,18µM*,9%,26µM*,-1%,0
CCc1cc(C(=O)N2CCOc3ccc(CN4CCN(Cc5ccccn5)CC4)cc3C2)no1,1%[9.04 µM],·,-16%,·,·
CCN(c1ccccc1)S(=O)(=O)c1ccc(C(=O)NCc2ccco2)cc1,?,0%,?,-5%,12
CCOC(=O)c1c(C)oc2nc(C)nc(NCc3ccc(OC)cc3OC)c12,?,·,13µM*,·,·
O=C(NCc1cccs1)c1nn(-c2ccccc2F)nc1CO,-20%,·,-26%,·,·
Cc1cc(-c2ccccc2)n2nc(N)nc2n1,-2%,8%,1%,9%,-16
COc1cc(NC(=O)c2cc(Cl)nnc2Cl)cc(OC)c1OC,?,-6%,?,-16%,?
O=C(/C=C/c1cn(CC(O)CN2CCCCCC2)c2ccccc12)c1ccc(Br)cc1 (stereo not given),16µM*,·,13µM*,·,·
CS(=O)(=O)c1nc(S(=O)(=O)c2ccc(Cl)cc2)c(N2CCOCC2)s1,?,5%,?,4%,-76*
Cc1ccc(NC(=O)CSCC(=O)N2CCN(c3cccc(C(F)(F)F)c3)CC2)cc1,?,4%,15µM*,-2%,-6
CC(C)=CC(=O)Nc1nc2ccc([N+](=O)[O-])cc2s1,-15%,-20%,-17%,-16%,25
O=c1cnc2cnc(N3CCNCC3)nc2n1C1CC1,7%,·,16%,·,·
COc1ccc(N2CCN(CCCNC(=O)c3ccc(CS(=O)(=O)c4ccc(Cl)cc4)o3)CC2)cc1,?,-3%,21µM*,-2%,-6
CCS(=O)(=O)Nc1cc(-c2nc3cccnc3s2)ccc1C,?,-18%,26µM*,-11%,17
COc1ccc(NC(=S)N(CCN2CCOCC2)Cc2cc3cc4c(cc3[nH]c2=O)OCCO4)cc1,?,-14%,-27%,-16%,-61*
O=C(CCc1cccnc1)NCC1Cc2cccc(-c3ncccn3)c2O1 (stereo not given),3%[9.04 µM],·,11%,·,·
COc1ccc(NC(=O)/C=C/c2cc(Br)ccc2OC)cc1,?,-1%,21µM*,0%,-16

# Compound activity: PubChem, National Center for Advancing Translational Sciences (NCATS)
